In the supplement of paper PMC10849652:
About 7,900 targets were measured; listed, in parts, are those with a hit and a random draw of the rest. About 0.6% of all pairs of compound and target were hits. A number with no mark means an inactive call.

What was measured:
Assay in all cases: log2 fold change, soluble protein after heating vs DMSO (PISA); higher = thermal stabilisation; K562 cells, 10 uM, 30 min; active = over 0.2 and 3.5 SD of the protein, either way, in both replicates (recomputed)
IRAK-1-4 Inhibitor I = compound: C1COCCN1CCN2C3=CC=CC=C3N=C2NC(=O)C4=CC(=CC=C4)[N+](=O)[O-] [IRAK-1-4 Inhibitor I]
Outline: (§1)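 K562 cells (2×10^6 cells/mL) were treated with 10 μM compound for 30 min, and aliquots were heated for 3 min over 48°C-58°C. Pooled aliquots were extracted in PBS with 0.5% NP-40 at 4°C, and the supernatant after 21,000xg for 90 min was measured by TMTpro 16plex LC-MS/MS with channel sums equalised. Reported thermal stability, relative to control samples and from duplicates, is a log2 fold change.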

ibrutinib = compound: C=CC(=O)N1CCC[C@@H](n2nc(-c3ccc(Oc4ccccc4)cc3)c3c(N)ncnc32)C1 [ibrutinib]
Outline: as §1

[1] = compound: CC(=O)c1cnc2ccc(-c3cc(Cl)c(O)c(Cl)c3)nc2c1N[C@H]1CC[C@H](CN(C)C)CC1
Outline: as §1

ralimetinib = compound: CC(C)(C)Cn1c(N)nc2ccc(-c3[nH]c(C(C)(C)C)nc3-c3ccc(F)cc3)nc21 [ralimetinib]
Outline: as §1

[2] = compound: CC(C)C1=C2N=C(C=C(N2N=C1)NCC3=CC=CC=C3)NCCCCCCN
Outline: as §1

[3] = compound: CC(C)C[C@@H](C=O)NC(=O)[C@H](CC(C)C)NC(=O)[C@H](CC(C)C)NC(=O)OCc1ccccc1
Outline: as §1

pinometostat = compound: CC(C)N(C[C@H]1O[C@@H](n2cnc3c(N)ncnc32)[C@H](O)[C@@H]1O)[C@H]1C[C@@H](CCc2nc3cc(C(C)(C)C)ccc3[nH]2)C1 [pinometostat]
Outline: as §1

[4] = compound: CC1=C(C(CC(=O)N1)C2=CC=C(C=C2)C(F)(F)F)C(=O)NC3=C(C=C4C(=C3)C=NN4)F
Outline: as §1

[5] = compound: CC1=C(C2=C(C=C1)C(=O)C3=CC=CC=C3N2CCCN)C
Outline: as §1

[6] = compound: CC1=C(C=C(C=C1)NC(=O)C2=CC(=CC=C2)N(C)C)NC(=O)C3=CC=C(C=C3)O
Outline: as §1

[7] = compound: CC1=CC=C(C=C1)SC2=C3C=C(SC3=CN=C2)C(=O)N
Outline: as §1

[8] = compound: CC1=NC(=CC=C1)C2=C(N=C(N2)C(C)(C)C)C3=CC4=NC=CN=C4C=C3
Outline: as §1

vemurafenib = compound: CCCS(=O)(=O)Nc1ccc(F)c(C(=O)c2c[nH]c3ncc(-c4ccc(Cl)cc4)cc23)c1F [vemurafenib]
Outline: as §1

[9] = compound: CCCS(=O)(=O)Nc1ccc(F)c(C(=O)c2c[nH]c3ncc(Cl)cc23)c1F
Outline: as §1

[10] = compound: CCCc1cc(C)[nH]c(=O)c1CNC(=O)c1cc(-c2ccnc(N3CCN(C)CC3)c2)cc2c1cnn2C(C)C
Outline: as §1

givinostat = compound: CCN(CC)Cc1ccc2cc(COC(=O)Nc3ccc(C(=O)NO)cc3)ccc2c1 [givinostat]
Outline: as §1

barasertib = compound: CCN(CCCOc1ccc2c(Nc3cc(CC(=O)Nc4cccc(F)c4)[nH]n3)ncnc2c1)CCOP(=O)(O)O [barasertib]
Outline: as §1

[11] = compound: CC1=C(C=C(C=C1)NC(=O)C2=CC(=CC=C2)C(C)(C)C#N)NC3=CC4=C(C=C3)N=CN(C4=O)C
Outline: as §1

[12] = compound: CC(C)(O)CC(=O)NCCn1ccc2ncnc(Nc3ccc(Oc4cccc(C(F)(F)F)c4)c(Cl)c3)c21
Outline: as §1

Nexturastat A = compound: CCCCN(Cc1ccc(C(=O)NO)cc1)C(=O)Nc1ccccc1 [Nexturastat A]
Outline: as §1

UniProt Q9Y6X9, sequence (Q9Y6X9 whole entry, looked up): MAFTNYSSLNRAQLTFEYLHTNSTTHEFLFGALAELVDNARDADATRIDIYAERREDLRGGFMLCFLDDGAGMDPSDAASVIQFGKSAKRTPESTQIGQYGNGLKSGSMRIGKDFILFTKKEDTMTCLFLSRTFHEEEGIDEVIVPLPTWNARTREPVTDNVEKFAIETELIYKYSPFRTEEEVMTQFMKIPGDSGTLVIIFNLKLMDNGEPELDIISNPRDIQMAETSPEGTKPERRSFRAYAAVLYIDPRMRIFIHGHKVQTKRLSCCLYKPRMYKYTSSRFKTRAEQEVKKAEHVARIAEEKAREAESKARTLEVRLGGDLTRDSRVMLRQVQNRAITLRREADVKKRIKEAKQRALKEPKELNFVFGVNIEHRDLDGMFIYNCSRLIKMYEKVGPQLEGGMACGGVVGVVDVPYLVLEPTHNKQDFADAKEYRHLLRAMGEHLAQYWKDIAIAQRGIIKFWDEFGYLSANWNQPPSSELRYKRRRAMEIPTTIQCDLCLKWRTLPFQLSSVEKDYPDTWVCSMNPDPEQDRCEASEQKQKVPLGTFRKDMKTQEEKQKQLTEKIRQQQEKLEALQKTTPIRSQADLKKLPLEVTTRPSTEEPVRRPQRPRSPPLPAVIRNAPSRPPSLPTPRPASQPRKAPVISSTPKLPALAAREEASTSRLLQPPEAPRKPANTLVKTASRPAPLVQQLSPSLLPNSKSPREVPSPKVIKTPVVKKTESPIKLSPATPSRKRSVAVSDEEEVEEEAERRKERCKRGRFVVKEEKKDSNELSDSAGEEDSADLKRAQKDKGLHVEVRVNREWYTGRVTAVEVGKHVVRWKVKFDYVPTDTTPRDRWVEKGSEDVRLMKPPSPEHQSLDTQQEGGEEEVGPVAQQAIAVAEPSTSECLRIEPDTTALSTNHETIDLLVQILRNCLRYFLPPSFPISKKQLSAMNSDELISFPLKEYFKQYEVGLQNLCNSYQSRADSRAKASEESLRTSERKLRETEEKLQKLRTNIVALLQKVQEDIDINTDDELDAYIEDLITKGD
UniProt Q9HCD5, sequence (Q9HCD5 whole entry, looked up): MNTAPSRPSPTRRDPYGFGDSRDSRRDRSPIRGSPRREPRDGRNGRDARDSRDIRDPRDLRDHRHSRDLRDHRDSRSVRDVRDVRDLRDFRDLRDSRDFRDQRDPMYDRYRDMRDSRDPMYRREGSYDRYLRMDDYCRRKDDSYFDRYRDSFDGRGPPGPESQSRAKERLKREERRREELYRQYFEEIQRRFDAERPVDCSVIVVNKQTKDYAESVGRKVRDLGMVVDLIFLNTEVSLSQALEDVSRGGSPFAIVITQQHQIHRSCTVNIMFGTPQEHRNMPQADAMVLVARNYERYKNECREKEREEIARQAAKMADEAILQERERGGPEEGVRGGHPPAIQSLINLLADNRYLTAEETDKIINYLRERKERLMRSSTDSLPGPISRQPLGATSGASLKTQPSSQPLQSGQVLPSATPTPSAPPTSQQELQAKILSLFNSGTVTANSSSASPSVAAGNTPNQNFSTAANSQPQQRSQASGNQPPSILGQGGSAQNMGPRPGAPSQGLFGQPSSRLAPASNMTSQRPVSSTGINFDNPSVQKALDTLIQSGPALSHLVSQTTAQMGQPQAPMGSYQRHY
UniProt Q9UQ49, sequence (Q9UQ49 whole entry, looked up): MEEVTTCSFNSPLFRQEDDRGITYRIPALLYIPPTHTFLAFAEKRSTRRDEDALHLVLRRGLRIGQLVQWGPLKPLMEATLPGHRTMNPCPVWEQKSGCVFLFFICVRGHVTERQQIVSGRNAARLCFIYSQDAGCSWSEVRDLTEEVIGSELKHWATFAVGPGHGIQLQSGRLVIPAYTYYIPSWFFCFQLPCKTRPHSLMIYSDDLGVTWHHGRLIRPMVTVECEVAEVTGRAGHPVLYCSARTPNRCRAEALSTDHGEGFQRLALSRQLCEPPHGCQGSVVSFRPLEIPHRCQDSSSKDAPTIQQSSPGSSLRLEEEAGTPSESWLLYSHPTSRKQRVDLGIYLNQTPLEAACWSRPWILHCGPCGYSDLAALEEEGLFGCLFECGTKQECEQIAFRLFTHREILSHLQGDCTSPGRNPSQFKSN
UniProt Q86TA1, sequence (Q86TA1 whole entry, looked up): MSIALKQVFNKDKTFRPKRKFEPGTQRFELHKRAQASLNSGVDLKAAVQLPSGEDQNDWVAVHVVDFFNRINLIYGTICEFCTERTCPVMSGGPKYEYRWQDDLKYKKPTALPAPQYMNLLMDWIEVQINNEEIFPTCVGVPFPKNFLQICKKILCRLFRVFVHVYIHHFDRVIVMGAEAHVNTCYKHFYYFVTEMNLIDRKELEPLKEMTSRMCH
UniProt Q15746, sequence (Q15746 whole entry, looked up): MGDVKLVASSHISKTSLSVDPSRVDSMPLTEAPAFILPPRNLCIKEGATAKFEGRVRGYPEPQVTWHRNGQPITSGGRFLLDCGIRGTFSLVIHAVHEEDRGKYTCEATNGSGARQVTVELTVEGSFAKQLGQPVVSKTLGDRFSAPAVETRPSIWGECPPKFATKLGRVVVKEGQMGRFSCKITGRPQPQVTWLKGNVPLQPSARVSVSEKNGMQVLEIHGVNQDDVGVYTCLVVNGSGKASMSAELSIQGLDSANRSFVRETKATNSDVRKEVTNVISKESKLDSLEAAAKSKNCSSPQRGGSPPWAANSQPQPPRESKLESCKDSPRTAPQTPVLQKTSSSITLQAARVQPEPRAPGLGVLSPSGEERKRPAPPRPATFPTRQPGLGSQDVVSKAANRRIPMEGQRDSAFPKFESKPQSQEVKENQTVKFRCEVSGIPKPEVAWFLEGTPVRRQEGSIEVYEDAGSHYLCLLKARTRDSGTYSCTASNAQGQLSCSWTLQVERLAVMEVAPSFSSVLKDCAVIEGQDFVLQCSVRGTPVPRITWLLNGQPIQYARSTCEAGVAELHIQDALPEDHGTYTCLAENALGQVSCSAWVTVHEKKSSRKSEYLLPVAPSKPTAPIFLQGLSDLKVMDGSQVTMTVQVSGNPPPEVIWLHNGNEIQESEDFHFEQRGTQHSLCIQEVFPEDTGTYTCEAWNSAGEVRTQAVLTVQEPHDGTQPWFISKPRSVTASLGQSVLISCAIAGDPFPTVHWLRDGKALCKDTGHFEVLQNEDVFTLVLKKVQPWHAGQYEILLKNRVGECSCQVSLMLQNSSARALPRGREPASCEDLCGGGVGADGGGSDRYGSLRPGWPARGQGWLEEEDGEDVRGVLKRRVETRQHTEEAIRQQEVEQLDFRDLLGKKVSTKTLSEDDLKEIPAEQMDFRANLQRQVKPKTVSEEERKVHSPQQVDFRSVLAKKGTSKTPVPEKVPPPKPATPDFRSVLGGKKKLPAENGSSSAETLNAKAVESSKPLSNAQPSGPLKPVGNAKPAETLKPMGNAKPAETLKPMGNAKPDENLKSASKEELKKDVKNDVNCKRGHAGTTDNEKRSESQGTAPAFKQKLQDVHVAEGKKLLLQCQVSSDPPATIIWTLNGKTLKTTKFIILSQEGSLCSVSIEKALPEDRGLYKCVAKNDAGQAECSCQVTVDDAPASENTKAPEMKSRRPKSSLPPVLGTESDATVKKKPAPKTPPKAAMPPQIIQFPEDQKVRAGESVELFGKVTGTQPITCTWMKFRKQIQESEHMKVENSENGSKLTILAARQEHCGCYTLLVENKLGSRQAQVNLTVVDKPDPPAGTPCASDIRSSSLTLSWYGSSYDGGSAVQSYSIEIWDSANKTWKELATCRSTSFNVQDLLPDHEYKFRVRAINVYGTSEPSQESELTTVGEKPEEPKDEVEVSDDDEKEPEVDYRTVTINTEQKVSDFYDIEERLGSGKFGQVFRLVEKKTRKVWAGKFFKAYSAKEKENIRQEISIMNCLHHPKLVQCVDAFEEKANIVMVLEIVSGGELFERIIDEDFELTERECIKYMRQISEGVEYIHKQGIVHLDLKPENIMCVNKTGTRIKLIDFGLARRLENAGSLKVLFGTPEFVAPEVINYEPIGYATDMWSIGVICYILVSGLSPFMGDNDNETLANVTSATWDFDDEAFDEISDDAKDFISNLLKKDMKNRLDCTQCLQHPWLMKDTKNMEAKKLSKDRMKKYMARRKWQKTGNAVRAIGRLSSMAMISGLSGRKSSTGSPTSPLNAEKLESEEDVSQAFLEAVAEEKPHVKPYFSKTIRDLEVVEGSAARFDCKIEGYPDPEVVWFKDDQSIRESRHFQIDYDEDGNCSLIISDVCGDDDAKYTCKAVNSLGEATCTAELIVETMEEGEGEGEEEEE
UniProt P84157, sequence (P84157 whole entry, looked up): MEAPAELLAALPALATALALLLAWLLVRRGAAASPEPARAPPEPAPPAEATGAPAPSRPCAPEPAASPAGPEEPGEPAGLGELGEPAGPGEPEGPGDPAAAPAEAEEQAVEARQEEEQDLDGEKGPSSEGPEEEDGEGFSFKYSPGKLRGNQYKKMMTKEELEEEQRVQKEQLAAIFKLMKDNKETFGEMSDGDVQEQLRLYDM
UniProt P53370, sequence (P53370 whole entry, looked up): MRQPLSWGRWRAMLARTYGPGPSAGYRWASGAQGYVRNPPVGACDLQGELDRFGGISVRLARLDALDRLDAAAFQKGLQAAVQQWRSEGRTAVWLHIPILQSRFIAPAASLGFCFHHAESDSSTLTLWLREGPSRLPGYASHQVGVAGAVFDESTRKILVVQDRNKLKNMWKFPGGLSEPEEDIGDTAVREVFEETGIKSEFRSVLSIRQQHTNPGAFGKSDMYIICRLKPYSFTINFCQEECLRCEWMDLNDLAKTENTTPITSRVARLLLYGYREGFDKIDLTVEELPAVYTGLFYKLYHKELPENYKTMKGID
UniProt P03891, sequence (P03891 whole entry, looked up): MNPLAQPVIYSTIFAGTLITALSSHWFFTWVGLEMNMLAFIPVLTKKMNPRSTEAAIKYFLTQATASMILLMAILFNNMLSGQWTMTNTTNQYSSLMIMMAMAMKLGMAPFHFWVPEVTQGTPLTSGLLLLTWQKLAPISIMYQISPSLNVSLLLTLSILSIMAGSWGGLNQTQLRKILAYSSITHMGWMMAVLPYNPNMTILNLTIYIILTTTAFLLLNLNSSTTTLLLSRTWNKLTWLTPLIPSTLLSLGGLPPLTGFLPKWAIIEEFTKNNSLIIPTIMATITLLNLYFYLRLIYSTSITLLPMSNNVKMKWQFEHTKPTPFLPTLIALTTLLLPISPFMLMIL

Target | log2 fold change (IRAK-1-4 Inhibitor I) | log2 fold change (ibrutinib) | log2 fold change [1] | log2 fold change (ralimetinib) | log2 fold change [2] | log2 fold change [3] | log2 fold change (pinometostat) | log2 fold change [4] | log2 fold change [5] | log2 fold change [6] | log2 fold change [7] | log2 fold change [8] | log2 fold change (vemurafenib) | log2 fold change [9] | log2 fold change [10] | log2 fold change (givinostat) | log2 fold change (barasertib) | log2 fold change [11] | log2 fold change [12] | log2 fold change (Nexturastat A)
MT-ND2 (UniProt P03891) | -0.021 | -0.042 | -0.171 | -0.119 | -0.221 | -0.089 | -0.075 | -0.076 | 0.113 | 0.109 | -0.047 | 0.062 | 0.065 | 0.198 | -0.123 | 0.006 | 0.079 |  |  | 
NEU3 isoform 2 (UniProt Q9UQ49) |  |  |  |  | -0.984 (active) |  |  |  |  |  | -0.112 |  |  | 0.133 |  | 0.189 |  | 0.022 |  | 
MYLK (UniProt Q15746) | -0.051 | -0.101 |  | 0.524 | -0.207 | -0.181 | -0.051 | -0.269 | -0.136 | 0.108 | -0.013 | 0.202 | 0.081 | -0.01 | -0.154 | -0.132 | 0.032 | 0.832 (active) |  | 
MXRA7 isoform 3 (UniProt P84157) |  |  |  | -0.031 |  | 0.151 |  |  |  | 0.178 | -0.174 |  |  | 0.193 |  |  |  |  |  | 
MOB3B (UniProt Q86TA1) | -0.26 | -0.001 | -0.026 |  | -0.169 |  | -0.056 | -0.116 | 0.024 |  | -0.147 | -0.033 | 0.137 | -0.272 | 0.039 | 0.174 | 0.018 |  |  | 
NAP1L1 (UniProt B7Z9C2) | -0.147 | -0.04 | -0.058 |  | 0.359 |  | -0.052 | 0.111 |  |  |  | 0.14 | -0.304 |  | -0.109 | -0.053 | -0.002 |  |  | 
MTHFD1, A0A384N5Y3 |  | 0.002 | -0.085 | 0 |  | -0.008 |  | -0.024 | 0.049 | -0.107 | -0.055 |  | 0.088 | 0.058 | -0.035 |  | 0.044 | 0.036 | -0.034 | 0.013
NCOA5 (UniProt Q9HCD5) | -0.136 |  |  | -0.012 | -0.194 | 0.055 | 0.048 | 0.082 |  | 0.134 | 0.099 | -0.315 |  | -0.096 |  | 0.08 |  | 0.076 |  | 
MORC2 (UniProt Q9Y6X9) | -0.292 | 0.042 | -0.201 |  | -0.084 |  | 0.038 |  |  |  | -0.059 | 0.047 |  | 0.208 | 0.231 | 0.026 | -0.002 |  | -0.074 | -0.046
MPHOSPH8 isoform 2 (UniProt Q99549) | -0.149 |  | 0.026 | 0.271 |  | 0.035 | -0.027 |  | -0.84 (active) | 0.179 | -0.159 | -0.022 | -0.02 | -0.1 | -0.002 |  |  | -0.159 | -0.06 | -0.013
NUDT6 (UniProt P53370) | -0.143 |  |  | 0.183 | -0.033 | 0.035 | 0.071 | -0.161 | 0.283 | 0.049 | 0.064 | 0.075 | 0.002 | -0.037 | -0.092 | -0.027 |  |  | -0.106 | -0.119
MRM2 (UniProt Q9UI43) |  |  | -0.119 |  | -0.075 |  |  | 0.057 | 0.104 |  | 0.046 |  | 0.047 | -0.078 |  | 0.001 |  |  |  | 
